Results filed as inconclusive are left out. Values without a mark were called inactive. Active and inactive are the calls of the source. Calls come from the whole dose curve; as a rule, active = well fitted activation curve with a large enough effect; inconclusive = small, poorly fitted or top-dose-only effect; inactive = no such curve, though single readings can be large or run the other way.
Test: Activators of T cell receptors: Hit Validation; for activation: 0% is about no effect
Settings: primary human leukocytes, cytokine release by HTRF, 48 h, TCR-stimulated with anti-CD3 beads; series mostly up to 46.1 µM; activation: at the top concentration
How it was run: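 Readout is IL-2 secretion by HTRF, measured after 48 hr in which primary human leukocytes received compound together with a-CD3 beads as the only TCR stimulus.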
Potency is the fitted concentration of half-maximal effect.

Row | SMILES | activation [%] | Potency
1 | COc1ccccc1N1CCN(C(=O)C2CCN(S(=O)(=O)c3ccccc3F)CC2)CC1 | 2.82 | –
2 | CCCCCCC[C@@H](C/C=C/CCC(=O)N(C)C/C(=C/Cl)C/C(=C\C(=O)N1CC(OC)=CC1=O)OC)OC | – | 996 nM (active)
3 | Cc1n[nH]c(C)c1S(=O)(=O)N1CCCC(C(=O)Nc2nccs2)C1 (stereo not given) | -0.963 | –
4 | CCOC(=O)c1ncn2c1[C@@H]1CCNC1C(=O)c1cc(OC)ccc1-2 (stereo not given in full) | -4.11 | –
5 | COc1ccc(N(C)S(=O)(=O)c2cccc(C(=O)N3CCN(Cc4ccc5c(c4)OCO5)CC3)c2)cc1 | 4.52 | –
6 | COc1ccc(NC(=O)COC(=O)CN2C(=O)C3CCCCC3C2=O)cc1OC (stereo not given) | 0.394 | –
7 | Oc1ccc(/C=N\Nc2nncc(-c3ccccc3)n2)cc1 | 10.3 | –
8 | O=C(CCCN1CCC(C(=O)c2ccc(F)cc2)CC1)c1ccc(F)cc1 | -2.18 | –
9 | COc1cc(N)c(Cl)cc1C(=O)N[C@H]1CCN(CCCOc2ccc(F)cc2)C[C@H]1OC | -8.52 | –
10 | O=C1/C(=C/c2cccnc2)SC(=S)N1Cc1ccco1 | 8.63 | –
11 | O=C(O)c1ccc(OS(=O)(=O)c2cccc(C(F)(F)F)c2)cc1 | 1.08 | –
12 | c1ccc(Sc2ccccn2)cc1 | -4.69 | –
13 | C=C(C)C(=O)OCC(C)C | 1.15 | –
14 | OC1CCCC1 | 10.2 | –
15 | N#Cc1ccc(CN2CCN(C(=O)c3cc(Cl)c4c(c3)OCCO4)CC2)cc1 | 12.1 | –
16 | Oc1ccccc1CN1CCCC(N2CCN(c3cccc(C(F)(F)F)c3)CC2)C1 (stereo not given) | 10.3 | –
17 | CC(C)NC(=O)CCCn1c(=S)[nH]c2cc3c(cc2c1=O)OCO3 | 1.07 | –
18 | Cc1ccc(NC(=O)C2CC(=O)N(Cc3ccco3)C2)cc1 (stereo not given) | 1.44 | –
19 | COc1ccc(S(=O)(=O)N2CCN(C(=O)CCc3c[nH]c4ccccc34)CC2)cc1 | 5.36 | –
20 | CCOC(=O)C1CCCN(C(=O)c2cccc(S(=O)(=O)N3CCCC3)c2)C1 (stereo not given) | -2.23 | –
21 | CC(C)NS(=O)(=O)c1ccc(NC(=O)C(C)OC(=O)C2CCC2)cc1 (stereo not given) | 3.75 | –
22 | CCN(C(=O)CSc1nnc(C2CC2)n1-c1ccccc1)C1CCS(=O)(=O)C1 (stereo not given) | -6.94 | –
23 | CCC(=O)N1CCN(c2ccc(NC(=O)c3ccc([N+](=O)[O-])o3)cc2)CC1 | 7.54 | –
24 | CCCCN1CCC(COC(=O)c2cc(Cl)c(N)c3c2OCCO3)CC1 | 5.26 | –
25 | Cc1ncc[nH]1 | -7.21 | –
26 | COc1ccc(C(=O)/C=C(\C)Nc2ccc(NC(C)=O)cc2)cc1 | -0.292 | –
27 | CSCc1c(C(=O)OCC(=O)NC2CCCCC2)oc2ccccc12 | 3.06 | –
28 | COc1ccc(-n2c(=O)[nH]cc(C(=O)Nc3ccc4c(c3)OCO4)c2=O)cc1OC | -5.9 | –
29 | O=S(=O)(Nc1cc(Cl)ccc1-n1cncn1)c1ccc(F)cc1 | 7.59 | –
30 | CC(=O)NC(CC(=O)O)C(=O)O (stereo not given) | -17 | –

Reference: PubChem BioAssay AID624298 (National Center for Advancing Translational Sciences (NCATS), 2012)
